D1 antag – blocks dopamine activation of the human D1 receptor; P21728; HEK293 TREx D1 cells, calcium flux, dopamine EC80; active compounds read low; activity change, negative = inhibition, % at 10 µM; 360,000 compounds, 3.2% hits; in the data active = activity change below about -30%; also: % is scaled to controls: 0 for no effect and ±100 for the full control effect
Target sequence (P21728 whole entry, looked up): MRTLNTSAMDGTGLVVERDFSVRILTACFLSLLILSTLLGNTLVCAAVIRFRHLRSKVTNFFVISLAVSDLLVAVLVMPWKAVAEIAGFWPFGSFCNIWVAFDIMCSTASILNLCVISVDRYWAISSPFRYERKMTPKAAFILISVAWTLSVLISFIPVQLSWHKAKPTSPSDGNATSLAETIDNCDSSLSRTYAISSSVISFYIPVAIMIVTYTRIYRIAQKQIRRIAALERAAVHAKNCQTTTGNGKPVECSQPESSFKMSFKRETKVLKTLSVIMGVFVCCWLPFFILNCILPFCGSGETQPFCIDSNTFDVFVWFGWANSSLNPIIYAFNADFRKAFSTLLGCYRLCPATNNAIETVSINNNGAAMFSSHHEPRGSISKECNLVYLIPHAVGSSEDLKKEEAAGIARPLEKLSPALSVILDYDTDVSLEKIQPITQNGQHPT
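Allosteric or orthosteric antagonism assessed as attenuation of the calcium response to EC80 dopamine, added 180 s after compound, in induced HEK293 Trex D1 cells loaded with no-wash calcium dye.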
D1 ag – activates the human D1 dopamine receptor; activation, % at 2 µM; 360,000 compounds, 1% hits; AID 504660; HEK293 T-REx D1 cells, calcium flux, agonist mode; also: 0% is about no effect
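Agonism was scored from calcium flux recorded over 180 s (1 read/s) after pintool compound addition, following a 10-cycle baseline. Cells were inducible force-coupled HEK293 TREx D1, plated overnight at 30 C and loaded with no-wash calcium dye.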
TRHR ag – agonists of human TRH receptor; TRHR cells, calcium flux fluo-8, FDSS agonist mode; AID 493084; 360,000 compounds, 0.18% hits; activation, % at 2 µM; also: 0% is about no effect
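TRHR-expressing cells loaded with fluo-8 calcium dye; 23 nL library compound pin-transferred, kinetic FDSS fluorescence (Ex 480/Em 530) recorded about 180 s for agonist-induced calcium release, before a 10 nM TRH EC20 addition for potentiator mode.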
D1 potentiator – potentiators of human D1 dopamine receptor. HEK293 TREx D1 cells, calcium flux, dopamine EC20 potentiation. P21728. 360,000 compounds, 0.036% hits. AID 504651. potentiation, % at 10 µM; in the data active = potentiation above about 30%; also: 0% is about no effect
TRHR enhancer – TRH receptor (human) allosteric enhancement; TRHR cells, fluo-8 calcium fluorescence, EC20 TRH enhancement; AID 493056; enhancement, % at 2 µM; 360,000 compounds, 0.66% hits; in the data active = enhancement above about 30%; also: 0% is about no effect
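TRHR-expressing cells loaded with fluo-8 calcium dye were read kinetically (ex 480/em 530) during compound addition, then stimulated with an EC20 of TRH (10 nM final). Enhancement of the Gq-mediated intracellular calcium response was scored.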
* hit, by the source's call; x = not tested or not shown. In the library only some 4.7% were active in any assay of this set; here they are far more common. Rule as the data show it, unless noted: active = activation above about 30%; inactive = the rest.

SMILES	D1 antag	D1 ag	TRHR ag	D1 potentiator	TRHR enhancer
Cc1ccc(C)c(CN2C(=O)c3ccccc3S(=O)(=O)c3ccc(C(=O)N(C)C4CCCCC4)cc32)c1	11.3	5.0	0.3	0.6	-8.0
COc1ccc(/C=N/Nc2ccc([N+](=O)[O-])cc2)cc1Cn1cc([N+](=O)[O-])cn1	x	19.3	4.9	-4.4	-8.0
Cc1nn(C)c(NC(=O)c2ccc([N+](=O)[O-])cc2)c1Cl	-24.2	1.7	0.2	1.1	19.2
Cc1nc(CNS(=O)(=O)c2ccc3c(c2)CCCC3)cs1	-46.5*	9.9	-0.9	-10.8	9.2
COc1ccc(N(CC(=O)N/N=C/c2cccnc2)S(=O)(=O)c2ccc(C)cc2)cc1OC	-52.2*	2.8	0.1	-4.9	-3.4
CCCC(=O)NCCc1nc2ccccc2n1CC(=O)c1ccccc1	-11.9	0.5	-0.1	-0.6	-1.6
CCOC(=O)c1sc(N/N=C/c2ccc(N(C)C)cc2)nc1C	-46.6*	-0.5	1.0	-10.8	-8.7
CN(C(=O)c1ccc(S(=O)(=O)N2CCCC2)cc1)C1CCCCC1	4.0	3.4	0.6	-3.5	-3.8
Cc1cc2c(n1-c1ccc(C(=O)NCc3cccc(Br)c3)cc1)CCC(C)C2 (stereo not drawn)	-59.7*	2.4	-0.3	-4.4	6.8
CC(NC(=O)CSc1nnc(-c2cc3cc(Cl)ccc3o2)n1C)c1ccccc1 (stereo not drawn)	-1.3	-2.7	-0.2	-6.8	31.8*
Fc1ccc2[nH]c3c(NCc4ccccc4)ncnc3c2c1	-40.3*	25.7	8.3	-10.1	-2.7
Cc1ccc(C)c2[nH]c(=O)c(CN(CCN3CCCC3)C(=O)Nc3cccc(Cl)c3)cc12	-12.3	39.0*	0.0	-11.3	3.0
COC(=O)C(/C=N/OCc1ccc([N+](=O)[O-])cc1)NC(=O)c1ccccc1 (stereo not drawn)	2.8	30.2*	2.5	-2.6	-6.9
COc1ccc2sc(N(CCCN(C)C)C(=O)c3ccc(S(=O)(=O)N(C)Cc4ccccc4)cc3)nc2c1	0.0	3.3	0.6	-1.1	0.0
CCOC(=O)c1c(S(=O)(=O)NCC(=O)Nc2cccc(C)c2)c(C)n(C)c1C	-2.8	4.5	-0.7	-4.7	1.7
CCCNC(=O)OC[C@H]1O[C@H](CCO/N=C(\C)CCN2CCc3nc(-c4ccccc4)c(-c4ccccc4)cc3C2)C=C[C@@H]1Oc1ccc(OC)cc1	-14.8	4.2	0.5	-1.9	-1.6
COc1ccc2c(c1)C(C)=CC(C)(C)N2S(=O)(=O)c1ccc(Br)cc1	-30.4*	1.6	0.0	-2.5	-10.2
O=C(CSc1nnc(-c2cccnc2)n1-c1ccccc1)Nc1ccc2c(c1)OCO2	-60.6*	0.4	-0.6	-4.0	-3.5
Cc1cc(C)c(C)c(S(=O)(=O)Nc2cccc(-n3cnnn3)c2)c1C	-33.2*	7.3	0.0	-5.1	6.0
Cc1cc(=O)oc2cc(NC(=O)C(C)N3C(=O)C4CCCCC4C3=O)ccc12 (stereo not drawn)	-43.0*	2.4	0.3	-3.0	3.7
CC1Cc2cc(S(=O)(=O)CCC(=O)Nc3ccc(F)cc3Cl)ccc2N1C(=O)C1CC1 (stereo not drawn)	-17.7	1.8	-0.6	-2.6	-0.2
COc1ccc(C(=O)c2cn(Cc3cccc(C)c3)c3cc4c(cc3c2=O)OCCO4)cc1OC	-4.6	5.5	0.1	-2.3	1.5
Cc1ccc(Cl)cc1NS(=O)(=O)c1ccc(-n2cccn2)cc1	-30.2*	12.9	-0.3	-10.2	-0.1
CC(C)NC(=O)Cn1c(SCC(=O)N2CCc3ccccc3C2)nc2ccccc21	11.9	1.8	-0.3	0.5	-11.5
C=CCN1C(=O)/C(=C/c2ccc(OCC(=O)O)cc2)S/C1=N/c1nccs1	-10.9	4.0	-1.3	-3.9	13.2
SMILES	D1 antag	D1 ag	TRHR ag	D1 potentiator	TRHR enhancer
Cc1oc(-c2cccc(Cl)c2)nc1CN1CCCC(C(=O)NCc2ccc(Cl)cc2)C1 (stereo not drawn)	-1.8	4.8	0.4	-2.6	-9.6
COC(=O)c1c(C)oc(C)c1S(=O)(=O)NCC1CC1	-5.2	3.5	-1.3	-10.6	1.8
O=C(NCCc1c[nH]c2ccccc12)c1cncc(Br)c1	-34.5*	10.4	7.1	-8.3	12.8
CCC(C)N1C(=O)/C(=C/c2c(NCCCOC(C)C)nc3c(C)cccn3c2=O)SC1=S (stereo not drawn)	-6.5	81.3*	34.5*	-5.5	-5.7
O=S(=O)(Nc1ccc(N2CCCCC2)cc1)c1ccc(F)c(F)c1	-7.7	58.0*	-0.5	-3.3	0.6
O=C(CCN1C(=O)c2cccc3cccc(c23)C1=O)N1CCN(Cc2ccc3c(c2)OCO3)CC1	-30.3*	0.1	-0.5	4.8	-4.3
O=C(NCC1OCCc2ccccc21)c1ccc(NC(=O)c2ccccc2Cl)cc1 (stereo not drawn)	-37.0*	11.7	0.8	-4.4	-2.1
CC[C@H](C)/C=C(C)/C=C/C1=CC2=CC(=O)[C@]3(C)OC(=O)[C@@H](C(C)=O)[C@@H]3C2=CO1	-14.4	42.3*	11.5	4.3	-5.9
NC(=O)c1c(N)sc2c1CCCC2	-6.5	1.9	0.5	0.7	4.1
CCOC(=O)c1cccc(NC(=O)CCCn2c(C)c3cnn(-c4ccccc4)c(=O)c3c2C)c1	-3.9	9.3	-1.9	-2.2	3.9
C/C(=N\NC(=O)c1ccco1)c1ccc(NC(=O)C(F)(F)F)cc1	-18.4	5.2	-0.1	-3.9	38.9*
CC(=O)c1cccc(Nc2c3c(nc4ccccc24)CCC3)c1	-3.2	0.8	-1.1	-4.4	6.3
Cc1nc2ccc(S(=O)(=O)NCC(=O)N3CCN(c4ccccc4)CC3)cc2s1	-39.1*	0.9	0.0	-4.8	-6.9
O=C(O)c1ccccc1-c1nnc2c(Cl)cc(C(F)(F)F)cn12	-37.7*	0.7	0.6	-2.8	6.9
CCCn1c(=O)c2sccc2n2c(CCCC(=O)Nc3cccc(CC)c3)nnc12	-3.6	2.7	0.3	-0.9	-6.0
OC(CNCCc1ccc(Cl)cc1)COc1cc(Cl)ccc1Cl (stereo not drawn)	-4.5	35.0*	1.6	5.2	3.9
COC(=O)c1cc(OC(=O)CCc2ccc(OC)c(OC)c2)cc(C(=O)OC)c1	-8.6	2.5	0.1	-6.7	-6.3
CC1CCCCN1S(=O)(=O)Cc1ccccc1Cl (stereo not drawn)	-86.9*	0.4	-0.2	-12.5	-3.7
O=C1CCc2cc(S(=O)(=O)Nc3ccccc3Cl)ccc2N1	-7.4	3.0	0.0	-2.2	2.0
COc1ccc(C)cc1-n1nnc(-c2nc(-c3ccccc3Cl)no2)c1N	-6.3	7.1	-1.5	-4.6	13.4
CN1CCN(c2ccc(S(=O)(=O)N3CCCCC3)cc2NC(=O)c2ccc3ccccc3c2)CC1	-49.6*	11.6	1.5	-12.6	8.7

Source: PubChem (National Center for Advancing Translational Sciences (NCATS))
